The results in this text go back to PubChem BioAssay (Tox21).

Results filed as inconclusive are left out. A call without a number means that no potency is given here. Calls of active or inactive are those of the source. Calls come from the whole dose curve; as a rule, active = well fitted activation curve with a large enough effect in the repeat runs; inconclusive = weak or mixed curves; inactive = flat fitted curve, though single readings scatter. Where a SMILES comes first, the peptide text is derived from it.
Potency is the fitted concentration of half-maximal effect.

The test can be described thus: A CellTox Green Cytotoxicity Assay to monitor cytotoxicity in HepG2 cells - 24 hour (AID 1224878). Note: nearly all actives have a fitted effect of over 45% in size. Particulars: CellTox Green fluorescence; series mostly up to 76.8 µM. From the text:
National Center for Advancing Translational Sciences [NCATS]
NIH Chemical Genomics Center [NCGC]
U.S. Environmental Protection Agency [EPA]
National Institutes of Environmental Health Sciences [NIEHS]
National Toxicology Program [NTP]
Cell-based models are critical for drug discovery. Determining the natural cytotoxic effects resulting from test compounds is an essential research activity. A CellTox Green Cytotoxicity Assay to monitor cytotoxicity in real time of continues cell culture during 40 hours of the compound treatment was used to screen Tox21 10K library compounds in HepG2 cells. CellTox Green Cytotoxicity Assay is a nonlytic, homogeneous, biofluorescent method to measure cytotoxicity in cell culture after experimental manipulation. The assay system uses a proprietary asymmetric cyanine dye that is excluded from viable cells but preferentially stains the dead cell's DNA. […] Viable cells produce no appreciable increases in fluorescence. Therefore, the fluorescence signal produced by the binding interaction with dead cell DNA is proportional to cytotoxicity.
The mixture of HepG2 cell suspension and reagents were dispensed at 600cells/6 ul/well in 1536-well tissue culture treated black solid bottom plates using a Multidrop dispenser. After the assay plates were incubated at a 37 C/5% CO2 incubator for 5 hours, 23 nL of compounds dissolved in DMSO, positive and negative controls was transferred to the assay plate by a pintool work station. The plates were incubated at 37 C for 40 hours. The fluorescence intensity were measured at 0h, 8h, 16h, 24h, 32h and 40h time points using ViewLux plate reader during compound treatment.
On to `CCCCCCCCCCCCCCCCCCOCCO`, for which the cytotoxicity was 0.951% [at 15.8 µM] (inactive).
Consider `Cn1nnc2c(C(N)=O)ncn2c1=O`, for which the Potency result was “inactive”.
Still for that read-out and setting: the value for `O=C(O)CCCCCC(=O)O` was “inactive”.
For the compound `N[C@@H](CSCCCO)C(=O)O`, the cytotoxicity is -17.7% [at 15.8 µM] (inactive).
Turning to `CC(=O)O[Si](C)(OC(C)=O)OC(C)=O`, the Potency entry was “inactive”.
Same read-out and setting: the value for `COC(=O)c1cccc(Cl)c1` was “inactive”; that for `CC1CC(=O)CC(C)(C)C1` (stereo not given) was “inactive”.
`CCOc1cccc(N)c1`: the Potency result was “inactive”.
Same read-out and setting: next, `CC(C)CO`: “inactive”; `Cc1ccccc1C(N)=O`: “inactive”; `CC(=O)OC(C)=O`: “inactive”.
Same read-out and setting: next, `CC1OCCC1=O` (stereo not given): “inactive”; `CCCCCC(C)O` (stereo not given): “inactive”; `CCOc1ccccc1OCC1CNCCO1` (stereo not given): “inactive”.
Turning to `O=NN(CCCl)C(=O)NC1CCCCC1`, the Potency result was “inactive”.
The same measure, in the same setting: next, `CCCC(=O)OCCC(C)CCC=C(C)C` (stereo not given): “inactive”.
Same read-out and setting: next, `CCCCOCCOC(=O)COc1ccc(Cl)cc1Cl`: “inactive”.
Still for that read-out and setting: the value for `CC(C)(CO)C(O)C(=O)NCCCO` (stereo not given) was “inactive”; that for `CC(=O)N[C@@H](CO)C(=O)N[C@@H](CC(=O)O)C(=O)N[C@@H](CCCCN)C(=O)N1CCC[C@H]1C(=O)O` (Ac-SDKP-OH) was “inactive”; that for `CCO[Si](CC)(OCC)OCC` was “inactive”.
Regarding `C=CCOC(=O)CCCCCC`, the Potency result is “inactive”.
As to `O=C(O)c1cc2ccccc2nc1C(=O)O`, the Potency result is “inactive”.
On the same count and under the same terms, the value for `C=C(C)[C@@H]1CC=C(C)CC1` was “inactive”.
Consider `[O]=[Mo](=[O])=[O]`, for which the cytotoxicity is -10.8% [at 15.8 µM] (inactive).
As for `ONc1ccccc1`, the Potency entry is “inactive”.
Consider `O=C1OCCO1`, for which the Potency entry was “inactive”.
Still for that read-out and setting: next, `CC12CCC(C1)C(C)(C)C2O` (stereo not given): 2.19 µM (active).
The same measure, in the same setting: next, `CCC(C)C(C)=O` (stereo not given): “inactive”; `CC(C)CCOC(=O)c1ccccc1`: “inactive”.
Same read-out and setting: next, `OC1(c2ccc(Cl)cc2)CCNCC1`: “inactive”; `CCCCOC(=O)C(C)O` (stereo not given): “inactive”; `CC(=O)OC1CCCCC1C(C)(C)C` (stereo not given): “inactive”.
As to `O/N=C/C=N/O`, the Potency entry was “inactive”.
Still for that read-out and setting: the value for `COP(=O)(O)OP(=O)(O)OC` was “inactive”; that for `COc1nc(N)nc2nc[nH]c12` was “inactive”.
In the case of `C=CCSSCCC`, the Potency result was “inactive”.
On the same count and under the same terms, the value for `CN(C)CCCO[C@@H]1[C@H]2OC(C)(C)O[C@H]2O[C@@H]1C(O)CO` (stereo not given in full) was “inactive”; that for `Cc1c(N)cccc1Cl` was “inactive”; that for `CC1CCc2c(N3CCC(O)CC3)c(F)cc3c(=O)c(C(=O)O)cn1c23` (stereo not given) was “inactive”.
Same read-out and setting: the value for `COC(=O)c1ccccc1C(=O)O` was “inactive”.
